# The supplement of paper PMC3334620
# The full ranking holds about 33,000 sequences; the median of “E-score (-0.5 to 0.5)” is about -0.035, and the highest 2% start at about 0.34. The sample holds the highest values, similar sequences and a random draw of the others, so the mix is not that of the screen.
# Target: T1, Mot3 (UniProt P54785)
# T1 sequence: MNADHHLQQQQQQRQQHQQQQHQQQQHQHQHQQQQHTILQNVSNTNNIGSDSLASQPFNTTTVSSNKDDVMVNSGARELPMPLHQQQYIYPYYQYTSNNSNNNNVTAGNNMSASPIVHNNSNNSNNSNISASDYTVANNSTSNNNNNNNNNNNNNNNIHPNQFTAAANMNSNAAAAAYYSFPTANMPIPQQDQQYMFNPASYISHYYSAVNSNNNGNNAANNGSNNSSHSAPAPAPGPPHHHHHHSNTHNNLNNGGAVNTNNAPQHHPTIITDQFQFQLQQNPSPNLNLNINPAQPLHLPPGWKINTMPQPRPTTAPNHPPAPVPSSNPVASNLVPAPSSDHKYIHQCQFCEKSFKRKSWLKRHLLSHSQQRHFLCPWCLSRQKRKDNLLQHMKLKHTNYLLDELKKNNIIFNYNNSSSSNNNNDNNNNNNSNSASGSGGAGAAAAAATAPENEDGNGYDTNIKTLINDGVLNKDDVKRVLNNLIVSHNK
# Assay: PBM E-score (8-mer binding enrichment) (E-score (-0.5 to 0.5)); higher = stronger / more preferred TF binding
# Details: protein concentration: 200 nM; construct: GST-full length
# Experimental: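 Universal 'all 10-mer' protein binding microarrays (Agilent AMADID 015681) probed with GST-tagged S. cerevisiae TFs (full-length or DBD) made by in vitro transcription/translation (PURExpress), about 100-200 nM. Bound TF was detected with fluorescent anti-GST. Each ungapped 8-mer (which stands for itself and its reverse complement) is scored by the PBM enrichment score (E-score), a modified Wilcoxon-Mann-Whitney statistic from -0.5 to +0.5, computed with the Universal PBM Analysis Suite. Scale: above 0.35 generally sequence-specific binding.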
row,Sequence,PBM E-score
1,GGCGCATA,-0.113
2,CCACAACA,-0.0484
3,AATGCCTC,-0.0227
4,CAACAGGA,0.172
5,GAAGGTAC,0.438
6,AATGTAGA,0.221
7,ACGGCAAT,0.0994
8,AACATTGT,0.257
9,ACTCAAAA,-0.0489
10,GGGAAATA,0.0874
11,AAAGGTAA,0.324
12,CATGTCGC,0.175
13,TAGTTCCA,0.00515
14,CTAGTTTC,-0.178
15,AGTGCGAT,-0.00843
16,ACACTGAT,-0.138
17,AGCATGTA,0.354
18,ATCAATAA,0.0626
19,AAGCCCTG,-0.0744
20,ACGCTTTG,-0.111
21,AACATGTC,0.296
22,ACACGGTA,0.34
23,AGGCACAT,0.49
24,CATGTACA,0.387
25,ACGTGTTG,0.338

row,Sequence,PBM E-score
1,AGGTTGAT,-0.099
2,ACGTGCTC,0.0193
3,ACTTTCCC,0.0581
4,AGGCACTC,0.481
5,ACAACATC,0.195
6,AGGAAAGC,0.405
7,GTCTCGCA,-0.238
8,AGAAGGCG,0.27
9,CCTTGTAC,0.272
10,CGCTCAAG,-0.0197
11,CTTGTTAC,0.158
12,ACCGCGAA,-0.0635
13,ACCTCGCA,-0.0135
14,CTAGGCAA,0.474
15,ATCGTGTC,0.247
16,CCATGTTA,0.339
17,ATTCCAGC,-0.168
18,CAAGTAGG,0.105
19,CCACAGGC,0.194
20,ATGTCCTA,-0.0455
21,ATGAATGG,-0.0783
22,ATGCTTAG,0.0516
23,ACGTAGGA,0.184
24,CCTGAACC,0.206
25,AACGTATG,0.0662

row,Sequence,PBM E-score
1,CGGCTTCA,-0.131
2,GCATGACA,0.116
3,GAAAGGCC,-0.0302
4,ACGTACCT,0.292
5,GATAGGGA,-0.155
6,AGCTCAGC,-0.206
7,TCGATAGA,-0.0212
8,AAACATGG,0.222
9,ACGCATGC,0.169
10,CTACCTAC,0.188
11,ATCCATCA,-0.0789
12,GGCGTGAC,0.017
13,CCAACACG,0.299
14,GATGTCAA,0.144
15,AGAAGGTA,0.347
16,ATCAGGAA,0.343
17,CTTATGTC,0.0522
18,GTAATTAC,0.378
19,AGAGCTAT,0.00577
20,ACCCGACA,-0.0489
21,CAGCCCGG,-0.239
22,TGGGTACA,0.0297
23,ACGGCACT,-0.139
24,GCCTACAC,0.344
25,GTGTGTTA,0.348

row,Sequence,PBM E-score
1,GATGACGC,0.0115
2,CGGGTACC,0.0123
3,ATATACGA,0.14
4,AGGGCATC,-0.163
5,ATCAGGCG,0.0225
6,GATGCCAA,-0.148
7,AGCAGGAA,0.395
8,ACAGAACT,-0.0328
9,GGGAGGGA,-0.149
10,TACCTACA,0.381
11,AGTTCCTC,0.0435
12,AGAGAGAG,-0.326
13,ACATGACT,0.211
14,ATCAGGAT,-0.12
15,CGTAATAA,0.288
16,CGGAACCG,-0.249
17,AAGTGCTC,-0.203
18,GAAGGCGC,0.362
19,AAGGTACG,0.436
20,CGGGGGGC,-0.295
21,CCTATGCC,-0.0577
22,AGAAGAAG,-0.0319
23,GAGGCCCC,-0.242
24,ACAGGCCA,0.296
25,ACTTGCCT,0.479

row,Sequence,PBM E-score
1,CACATGAA,0.185
2,TCCCCCCA,-0.354
3,ATTAAGGA,0.0441
4,GCAGGCGA,0.123
5,AATTACAT,0.419
6,CTAGGTCA,-0.135
7,ACGCCAAG,-0.0211
8,GACATATA,0.125
9,GCCACAGA,-0.0635
10,CTTTGTAA,0.355
11,GAAAAGGC,0.228
12,CCCATGTC,0.0657
13,GACAGGGA,-0.089
14,CCAGGCAA,0.477
15,GAAGCTAC,-0.0982
16,CTACACAC,0.333
17,GATCTCTA,-0.137
18,ATTTGTAA,0.244
19,CGTACACG,0.226
20,GGTGTAAC,0.164
21,AGTGTGCG,-0.149
22,ATCAACTG,-0.0772
23,TAGGAAAA,0.384
24,AAGGAACG,0.465
25,ACAAAGCA,0.168

row,Sequence,PBM E-score
1,ACATGTAC,0.333
2,AAGCAGTG,0.0592
3,AGTTCGCG,-0.0658
4,ACCGAGGA,-0.111
5,GGGGGGAA,-0.375
6,ATACCTCG,0.121
7,GGCGTGCA,-0.243
8,CGTGTAAC,0.351
9,CCGTGTAG,0.367
10,GGTACCCA,0.00798
11,ACACGCTA,0.356
12,TGTAGGAA,0.406
13,CCTAGGCG,-0.157
14,ATCAGGTA,0.256
15,GTATGTAA,0.404
16,CATTTACC,0.158
17,CGGGGACC,-0.0971
18,CCAGGCAC,0.487
19,CACGGATG,0.0568
20,GTATTCCA,0.0481
21,AGGAGTGC,-0.146
22,ATACCCGG,0.0542
23,GTTGTAAA,0.31
24,CGCGTTAA,0.368
25,CTTCAAGC,-0.0397

row,Sequence,PBM E-score
1,CACACACG,0.159
2,TCATGTCA,0.283
3,TCGGAACA,0.056
4,GAAGGCGA,-0.0248
5,TAGAGGGA,-0.0707
6,CGGAACTA,-0.265
7,TAAAGCTA,0.19
8,ACAGGTAC,0.423
9,GTGTTGTA,0.283
10,CGTGTCAC,0.157
11,TGCCTACA,0.487
12,ACCGTACG,-0.116
13,CCAGGTAA,0.238
14,TGTGTTAA,0.401
15,GAGGCAGA,-0.164
16,AGCAGGCC,-0.0206
17,TGTGTAAA,0.416
18,CCTTCAAA,0.115
19,ACCATGTC,0.223
20,ACAGGCGT,0.172
21,GGGTACCA,-0.0217
22,GTTTTATA,0.101
23,CTTGGCGA,-0.105
24,GATTACTA,0.122
25,AGCGTGTA,0.406
